{
  "source": "paper PMC12136788",
  "binders": {"B1": {"name": "chr1:39494447:39494448:+_ENSG00000168653_ENST00000372967|hu_mus|hu_hu_hu_mus_False|98_98 (ssRNA)", "RNA": "GGGAGUUCUACAGUCCGACGAUCGCACCGAGCGGCGAUCUUGUAGGGCUGUUCUGCGCUUAGGAACAUAAAGUGCCGGUCCAGGCUGAUGCCCAGCUUUUUCUGUAUGUCAAGGAAAGGCAUGGCUCUGCAGUGCCCUUGUCACAACAGAGGAUUGAGCAUCA"}, "B2": {"name": "chr16:75674161:75674162:-_ENSG00000065427_ENST00000302445|hu_hu|motif|central (ssRNA)", "RNA": "GGGAGUUCUACAGUCCGACGAUCCCUACCUGCCACCUUUAAGGUGAUGUCAGUCAGGUGAUCCCCAGGCUGCAGGUGACGGUAUUUUUGGAUGAAGUCAGUGAGUGAGAUGUCUACAUGGAACUUGUGUGGGUAUGGGUCUUCCAACAGAGGAUUGAGCAUCA"}, "B3": {"name": "76004153_76004273_12107_CDS_ENSMUSG00000022565_ENSMUST00000071869|mouse|control|control (ssRNA)", "RNA": "GGGAGUUCUACAGUCCGACGAUCCUUCAUGGCCUGGAAGAGGGAGAUGAGUUUCCCAGAGUAGGGGUCCUUGUAGCCAGUGACGGCACGCUCAGCUGACAGCAGCUUGUCCUUGAACUCGGGGCCCACAAUACCCAUACGAACCAACAGAGGAUUGAGCAUCA"}, "B4": {"name": "chr11:93905761:93905762:+_ENSMUSG00000020859_ENSMUST00000103168|mus_mus|motif|central (ssRNA)", "RNA": "GGGAGUUCUACAGUCCGACGAUCCGCUGGCACCCCGGUAGAAAUAGAAAAGUGCACAAGCAGCAAAACAGAGAGAGAUACGGAGAUCGCAGAAUUAAUGACCACCGCCCCGCCAACAAAGCCAAACACAAACAGCAGCAUGCACAACAGAGGAUUGAGCAUCA"}, "B5": {"name": "chr13:113691719:113691720:-_ENSMUSG00000016018_ENSMUST00000022281|mus_hu|FALSE|FALSE (ssRNA)", "RNA": "GGGAGUUCUACAGUCCGACGAUCGUAUUCACCAGAAGAAAUCCAUCGGAAAUCCUUCCCAUCAAAUUUGCGGGCAUUUGUAAAUAAAACAGUUCUAGCUGGCAUGUUAAUUCCCAUAGCAAAGGUCUCCGUGGCAAAUAAGGCCAACAGAGGAUUGAGCAUCA"}, "B6": {"name": "chr7:135612788:135612789:-_ENSG00000105887_ENST00000393085|hu_mus|FALSE|FALSE (ssRNA)", "RNA": "GGGAGUUCUACAGUCCGACGAUCGCCAAGAGGUGAAAACAAAGGUCUCAAAACACCCUGUUGCAUUAUAUUGACUCAUAGACUGAUCAUGUGCCUUCCACUUCCUAGCAGAAUGUCCAACUCUAUAGCUGCUUGGCCUUUUGGCAACAGAGGAUUGAGCAUCA"}, "B7": {"name": "chr11:4127340:4127341:+_ENSG00000167325_ENST00000300738|hu_mus|hu_hu_hu_mus_False|28_38 (ssRNA)", "RNA": "GGGAGUUCUACAGUCCGACGAUCGGCAUAGUCAGGGUGCUUCGUGGUCAAGGUCGCGGCUGUCUCAGCAGCCAGGGUGUCCAGUUCCACUGUGGUGACCCCACUGUACAAGCCUUGGAUUACUUUCAUGGUGAUCUGAGCAGGCAACAGAGGAUUGAGCAUCA"}, "B8": {"name": "chr15:96529919:96529920:-_ENSMUSG00000022462_ENSMUST00000023099|mus_hu|FALSE|FALSE (ssRNA)", "RNA": "GGGAGUUCUACAGUCCGACGAUCUCUCUAUUCUCACGCAGACGUCUUCAGUGGGUUUCUCUCAGUCAAAUACAAAUCAUAAAAAACAAACAAAAAAUUUCCCCAAAUCCAACAACAGGCAGGAAAAAUAAUUUUAAUAAAAAACAACAGAGGAUUGAGCAUCA"}, "B9": {"name": "chr2:202488911:202488912:-_ENSG00000155755_ENST00000286196|hu_mus|hu_hu_hu_mus_False|18_78 (ssRNA)", "RNA": "GGGAGUUCUACAGUCCGACGAUCAUUGAAACAUUUUUCAUAAUCUCCAGUAGCAUUCAGUAUUAUAGUAACAAAAGCUCAAUUGUAAAUACAUGUAUCUUAUAAAAAUACACUUAAAUUUAAAAACGGGGAGCGCAGGCGCCACAACAGAGGAUUGAGCAUCA"}, "B10": {"name": "chr4:24541891:24541892:-_ENSG00000109606_ENST00000336812|perfect_dup|FALSE|FALSE (ssRNA)", "RNA": "GGGAGUUCUACAGUCCGACGAUCGGAUCCCAAUUCAGUCAGAUCUCCAUCAUCAUUUAAAGCAGCCAAAUAAUUCAAAAGUUCUAGGGCUCUCAUCAGAGUUUCAGGAGCUGGUGGGUCCAUAAAAUCAAAGUGUACCAAGUCCAACAGAGGAUUGAGCAUCA"}, "B11": {"name": "chr17:62500844:62500845:-_ENSG00000108654_ENST00000583239|hu_hu|FALSE|FALSE (ssRNA)", "RNA": "GGGAGUUCUACAGUCCGACGAUCCUUGAUAAAAAUUCUUCUCAAAUUUAGGCAGCUCAUCAAGAUUCCACUUCUUUUUAACUAAUUUCUCCCCAGGGUUUCCAAACUUCUUUCCAGAUAAGGGCCCUGCCCUACUUCCUCCAACAACAGAGGAUUGAGCAUCA"}, "B12": {"name": "chr2:202488911:202488912:-_ENSG00000155755_ENST00000286196|hu_mus|hu_hu_hu_mus_False|18_68 (ssRNA)", "RNA": "GGGAGUUCUACAGUCCGACGAUCAUUGAAACAUUUUUCAUAAUCUCCAGUAGCAUUUCAGCAUUAUUAAUCAAAAACUCAAUUGUAAAUACAUGUAUCUUAUAAAAAUACACUUAAAUUUAAAAACGGGGAGCGCAGGCGCCACAACAGAGGAUUGAGCAUCA"}, "B13": {"name": "chr2:202488911:202488912:-_ENSG00000155755_ENST00000286196|hu_mus|hu_hu_hu_mus_False|58_68 (ssRNA)", "RNA": "GGGAGUUCUACAGUCCGACGAUCAUUGAAACAUUUUUCAUAAUCUCCAGUAGCAUUUCAGCAUUAUUAAUCAAAAAAUCUAUUACAAAUACAUGUAUCUUAUAAAAAUACACUUAAAAACACGAGUGGGGAGCGCAGGCGCCACAACAGAGGAUUGAGCAUCA"}, "B14": {"name": "chr2:216981417:216981418:+_ENSG00000079246_ENST00000392132|hu_hu|hu_hu_hu_mus_True|48_48 (ssRNA)", "RNA": "GGGAGUUCUACAGUCCGACGAUCCUGAUACUGGUCCUUGCCAGCAAGGGCAUUAUCAGUGCCAUCUGUGCCAUAGAGGACUAACGCAAUCUCAUCCUUGCUCUCCGAAAAUACCUGUCGUUGGACAAACAUAGUCAUCACUUUCAACAGAGGAUUGAGCAUCA"}},
  "note": "Whole data set: some 24,000 sequences, median “enrichment r” near 0.99, cut for the highest 2% near 3.7. For the sample, the highest values were picked, then their nearest neighbours and some sequences at random.",
  "data": [
    {"molecular_target": "T1, UNK ZnF1-3 (human, UniProt Q9C0B0 31-174)", "T1 sequence": "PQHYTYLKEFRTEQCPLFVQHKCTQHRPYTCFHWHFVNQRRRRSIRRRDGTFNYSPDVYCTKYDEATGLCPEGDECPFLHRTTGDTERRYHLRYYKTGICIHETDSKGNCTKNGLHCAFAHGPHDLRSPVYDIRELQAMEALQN", "assay": "nsRBNS (natural sequence RNA bind-n-seq); RBNS binding buffer (assumed for nsRBNS): 25 mM Tris pH 7.5, 150 mM KCl, 3 mM MgCl2, 0.01% Triton X-100, 500 ug/ml BSA, 20 U/ml SUPERase-In, 4 C; UNK is unkempt and MSI1 is Musashi-1; names of the RNAs are library labels; protein concentration not given here; high values mean tight binding", "units": {"binding signal": "enrichment R"}, "values": [
      {"binder": "B1", "binding signal": 0.548},
      {"binder": "B2", "binding signal": 0.761},
      {"binder": "B3", "binding signal": 1.29},
      {"binder": "B4", "binding signal": 2.32},
      {"binder": "B5", "binding signal": 1.77},
      {"binder": "B6", "binding signal": 1.02},
      {"binder": "B7", "binding signal": 1.08},
      {"binder": "B8", "binding signal": 3.81},
      {"binder": "B9", "binding signal": 5.43},
      {"binder": "B10", "binding signal": 1.58},
      {"binder": "B11", "binding signal": 1.55},
      {"binder": "B12", "binding signal": 7.64},
      {"binder": "B13", "binding signal": 14},
      {"binder": "B14", "binding signal": 0.666}
    ]}
  ]
}
